Bioassay records deposited in PubChem BioAssay by National Center for Advancing Translational Sciences (NCATS).
Hits are enriched below; roughly 2.4% of the tested compounds scored in any of these assays.
D2 PAM-1: positive allosteric modulators of human D2 dopamine receptor; HEK293 T-REx D2, calcium flux, EC20 dopamine potentiation; 340,000 compounds, 0.34% hits; potentiation, % at 10 µM; P14416;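 active = potentiation over 3 SD above the plate norm, cut at about 30% in these data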; also: 0% is about no effect
Target sequence (P14416 whole entry, looked up): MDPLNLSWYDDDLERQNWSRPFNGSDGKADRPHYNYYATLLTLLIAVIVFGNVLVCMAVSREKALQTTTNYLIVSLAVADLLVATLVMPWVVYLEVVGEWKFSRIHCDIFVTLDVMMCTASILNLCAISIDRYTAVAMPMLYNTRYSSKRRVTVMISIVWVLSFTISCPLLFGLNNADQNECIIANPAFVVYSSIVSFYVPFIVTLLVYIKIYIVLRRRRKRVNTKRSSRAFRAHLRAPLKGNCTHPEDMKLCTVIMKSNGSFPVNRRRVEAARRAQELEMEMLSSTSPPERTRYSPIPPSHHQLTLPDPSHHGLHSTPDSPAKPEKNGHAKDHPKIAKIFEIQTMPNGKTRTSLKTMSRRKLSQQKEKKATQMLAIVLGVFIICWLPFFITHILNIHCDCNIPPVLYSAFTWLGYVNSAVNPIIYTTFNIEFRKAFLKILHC
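Potentiation of an EC20 dopamine calcium response measured kinetically over 180 s, after a preceding 180 s compound-only read flagging agonists. Cells: inducible Hek293 Trex D2 line, 4000/well, cultured overnight at 30 C before dye loading.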
D2 antagonist: antagonists of human D2 dopamine receptor; P14416; HEK293 TREx D2 cells, calcium flux, dopamine EC80; inhibition, % at 10 µM; 340,000 compounds, 2% hits; AID 485344; in the data active = inhibition above about 30%; inactive = below that, where a call was filed; also: 0% is about no effect
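Antagonism is scored as inhibition of an EC80 dopamine-evoked calcium signal in a force-coupled, tetracycline-inducible HEK293 T-REx D2 line, with compound present 180 s before agonist.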
D2 ag-1: activates the human D2 dopamine receptor; activation, % at 2 µM; HEK293 T-REx D2 cells, calcium flux agonist mode; AID 485358; 340,000 compounds, 0.53% hits;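 active = activation over 3 SD above normal in the single-dose calcium agonist read, cut at about 30% in these data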; also: 0% is about no effect
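HEK293 Trex D2 cells, tetracycline-induced, o/n 30 C 5% CO2; no-wash Ca dye, RT 30–90 min; 10-cycle baseline, 23 nl cpd added, kinetic Ca read 180 s; agonist hits = positive Ca response.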
D2 PAM-2: potentiates the human D2 dopamine receptor allosterically | P14416 | DiscoveRx D2 beta-arrestin cells, luminescence, 90 min; 100% = 57 uM dopamine signal | potentiation, % (no concentration beside the values) | 360,000 compounds, 0.23% hits; in the data active = potentiation above about 50%
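D2 cells co-treated with compound plus 50 nM dopamine (EC20) for 90 min at 37 deg C to detect potentiation. Beta-arrestin recruitment was read as enzyme-fragment luminescence after 1 h at ambient temperature. Full response was set by 57 uM dopamine.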
D2 ag-2: human D2 receptor agonism in beta-arrestin assay | 360,000 compounds, 0.084% hits | AID 624465 | P14416 | activation, % (concentration not given with the values) | DiscoveRx PathHunter D2 beta-arrestin, luminescence, 90 min; 100% = 57 uM dopamine signal; in the data active = activation above about 40%
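Agonist mode: compounds alone added to overnight-plated D2 PathHunter cells for 90 min at 37 C, with 57 uM final dopamine (EC100) defining full response. Beta-arrestin recruitment detected by chemiluminescent reagent, read after 1 h at ambient temperature.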
Numbers without * were called inactive; ? = inconclusive; · = no result given.

SMILES	D2 PAM-1	D2 antagonist	D2 ag-1	D2 PAM-2	D2 ag-2
O=[N+]([O-])c1ccc(OCCN2CCNCC2)cc1	-3	32*	1	-7	-2
C/C(=N/NC(=O)c1ccncc1)c1c[nH]c2ccccc12	10	48*	-2	-16	0
COc1ccc(C)cc1NC(=O)CN1C(=O)CSc2ccc(S(=O)(=O)N3CCCC3)cc21	13	-5	0	-5	-1
O=C(O)c1nn(CCOc2ccccc2F)c(=O)c2ccccc12	33*	-11	1	-4	-8
COc1ccc(CN2CCn3ncc(C(=O)Nc4cc(C)cc(C)c4)c3C2=O)cc1	-1	38*	0	1	0
O=C(Oc1ccc(-c2ccccc2)cc1)N1CCOCC1	3	5	0	-1	1
Cc1cccc(N2CCN(CC(O)COc3ccc(Cl)cc3)CC2)c1 (configuration not stated)	-19	58*	-1	-54	0
O=C(NCC(c1ccco1)N1CCN(c2ccccc2F)CC1)c1cccs1 (configuration not stated)	9	-30	-1	4	?
CCc1ccc(NC(=O)N2CCN(C(=O)C3CCCO3)CC2)cc1 (configuration not stated)	13	6	-1	-1	0
C/C(=N\OCc1ccc(C#N)cc1)c1ccccc1	11	-5	0	-3	1
CCn1cc2nc(SCC(=O)Nc3ccc(F)cc3F)n(Cc3ccccc3)c(=O)c2n1	9	32*	0	-9	-4
O=C(Cn1cc(SCc2ccccc2Cl)c2ccccc21)N1CCCCCC1	-1	·	1	·	·
CCOc1ccccc1N1CCN(CC(=O)Nc2ccnn2C2CCCC2)CC1	-19	-3	12	-4	15
O=C(COc1cccnc1[N+](=O)[O-])Nc1ccc(F)cc1	·	·	·	-1	-1
CC(=O)N1c2ccc(S(=O)(=O)N(C)CC(=O)NCc3ccccc3)cc2CC1C (configuration not stated)	9	1	0	-12	-9
O=C(NC1CCCC1)c1cc(-c2cccc(Cl)c2)on1	-7	7	-2	-3	-2
CCOC(=O)c1cc(NC(=O)CN2CCCC2)cc(C(=O)OCC)c1	36*	9	-2	-3	3
O=C(CCN1CCN(c2ccccc2F)CC1)c1ccc(Br)cc1	-18	34*	10	-13	1
CN(C)c1ccc(N=Cc2cccn2C)cc1	31*	-23	0	-20	6
COC(=O)c1ccc(NC(=O)CN2CCN(CCO)CC2)cc1	-11	33*	0	-1	0
CCOc1ccc(C(c2c(O)cc(C)n(CCOC)c2=O)N2CCN(c3ccccc3)CC2)cc1 (configuration not stated)	-16	·	25	·	·
COc1ccc(-c2cc3c(=O)n(CC(=O)NCc4ccc(Cl)cc4)ncn3n2)cc1	-1	-18	0	-2	-4
Clc1cccc2c1Sc1ccccc1CC2N1CCNCC1 (configuration not stated)	-17	66*	2	-17	-2
COC(=O)c1nnn(CC(=O)Nc2ccc(Br)c(C)c2)c1N	-6	·	-1	·	·
Cc1ccc(/C=C/C(=O)Nc2ncc(C)s2)o1	8	-4	0	25	10
SMILES	D2 PAM-1	D2 antagonist	D2 ag-1	D2 PAM-2	D2 ag-2
O=C(Oc1ccccc1F)c1ccc2c(=O)n3c(nc2c1)CCC3	-7	32*	0	6	-1
CN(C)CCCNC(=S)/N=c1\sccn1Cc1ccccc1Cl	-40	90*	0	-11	-2
O=C(C1CC1)N1CCc2cc(Br)cc(S(=O)(=O)NCCCN3CCCC3)c21	-11	39*	0	-10	-2
Cc1ccccc1CN(C)CC(=O)Nc1ccccc1Oc1ccccc1	15	43*	3	-8	-9
CS(=O)(=O)N1CCC(C(=O)Nc2cc(C(F)(F)F)ccc2Cl)CC1	-12	-7	0	-14	-2
CCCCOc1ccc(C2c3c(oc4ccccc4c3=O)C(=O)N2c2nc(C)c(C(=O)OCC)s2)cc1OC (configuration not stated)	0	·	0	·	·
C[C@H](CO)N1C[C@H](C)[C@@H](CN(C)S(=O)(=O)c2ccc(F)cc2)Oc2ccc(NC(=O)C3CCCCC3)cc2C1=O	·	·	·	-4	1
Cc1cc(=O)oc2c(C)c(OCC(=O)Nc3cccnc3)ccc12	-3	36*	0	0	3
O=C(NCCC(=O)N1CCC2(CC1)NCCc1[nH]cnc12)c1ccc(Br)cc1	0	32*	1	-5	-1
Cc1ccc(C(=O)CSc2nc(O)cc(=O)[nH]2)cc1C	-23	-6	2	-6	-3
O=C1c2cccc(Cl)c2C(=O)N1c1ccccn1	·	·	·	-2	-3
O=C(C[n+]1ccccc1)N/N=C/c1ccccc1Cl	-20	36*	0	-1	5
CCNc1nc(Oc2ccc(=O)n(-c3ccccc3)n2)nc(N(C)C)n1	6	-1	0	?	-3
c1ccc(CN2CCN(Cc3cn4cccnc4n3)CC2)cc1	-10	9	1	-10	3
CC1=C(C(=O)Nc2ccccc2)C(c2cccs2)n2nnnc2N1 (configuration not stated)	2	36*	-1	-8	-2
CNCc1c(OCc2ccc(F)cc2)ccc2ccccc12	-15	74*	0	-7	-2
CC(=O)c1ccc(NC(=O)COC(=O)CCN2C(=O)c3cccc([N+](=O)[O-])c3C2=O)cc1	-2	-5	0	-10	-2
Cc1nn(C(=O)c2c(F)cccc2F)c(C)c1S(=O)(=O)N1CCCCCC1	13	·	0	·	·
O=C(Nc1cccc(S(=O)(=O)N2CCCCC2)c1)c1cc(=O)[nH]c2ccccc12	·	·	·	-3	-4
COc1ccc(-c2nnc(NC(=O)c3ccc(F)cc3)o2)cc1	-13	34*	-1	1	-6
COc1cc(/C=C/c2nc(C#N)c(NC(C)c3ccccc3)o2)cc(OC)c1OC (configuration not stated)	7	·	2	·	·
Cc1ccc2c(CC(=O)Nc3c(C(=O)c4ccc(F)cc4)oc4ccccc34)coc2c1	12	·	0	·	·
Cc1ccc(S(=O)(=O)N(C)Cc2nc(-c3ccccn3)no2)cc1	0	23	0	-1	-3
COc1cc(C2c3c(oc4ccccc4c3=O)C(=O)N2c2nnc(C(C)C)s2)cc(OC)c1OC (configuration not stated)	-5	·	0	·	·
